The target of assay [1] is Tyrosine-protein kinase receptor UFO (Homo sapiens) (UniProt P30530). Conditions: at 1 µM.
Assay [2] deals with Tyrosine-protein kinase Blk (Homo sapiens) (UniProt P51451). Conditions: at 0.1 µM.
For assay [3] the target is unchanged. Conditions: at 1 µM.
For assay [4], the target named is T1, Cytoplasmic tyrosine-protein kinase BMX (Homo sapiens) (UniProt P51813).
T1 sequence (whole entry): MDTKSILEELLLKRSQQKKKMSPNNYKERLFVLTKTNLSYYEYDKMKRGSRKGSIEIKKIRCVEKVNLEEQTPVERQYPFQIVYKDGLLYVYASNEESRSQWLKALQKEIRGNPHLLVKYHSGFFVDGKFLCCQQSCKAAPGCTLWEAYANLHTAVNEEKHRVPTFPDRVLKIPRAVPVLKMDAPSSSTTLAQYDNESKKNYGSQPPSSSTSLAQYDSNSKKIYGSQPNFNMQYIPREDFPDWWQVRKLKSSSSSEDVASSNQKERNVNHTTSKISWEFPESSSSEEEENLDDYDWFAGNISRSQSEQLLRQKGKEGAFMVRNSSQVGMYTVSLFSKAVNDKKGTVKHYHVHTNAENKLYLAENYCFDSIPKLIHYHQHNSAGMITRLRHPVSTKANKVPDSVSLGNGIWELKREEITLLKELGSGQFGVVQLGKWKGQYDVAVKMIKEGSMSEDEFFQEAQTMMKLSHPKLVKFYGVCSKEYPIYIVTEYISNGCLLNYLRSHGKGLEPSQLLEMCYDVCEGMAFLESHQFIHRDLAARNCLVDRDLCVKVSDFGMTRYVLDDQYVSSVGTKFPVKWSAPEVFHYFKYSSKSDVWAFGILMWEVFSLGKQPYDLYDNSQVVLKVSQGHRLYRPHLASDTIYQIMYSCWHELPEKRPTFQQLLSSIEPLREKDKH
Conditions: at 0.1 µM.

In assay [5] the target is T1, Cytoplasmic tyrosine-protein kinase BMX (Homo sapiens). Conditions: at 1 µM.
The target in assay [6] is Protein-tyrosine kinase 6 (Homo sapiens) (UniProt Q13882). Conditions: at 0.1 µM.
Assay [7] has the same target. Conditions: at 1 µM.
The target of assay [8] is Tyrosine-protein kinase BTK (Homo sapiens) (UniProt Q06187). Conditions: at 0.1 µM.
Assay [9] has the same target. Conditions: at 1 µM.
The target in assay [10] is Tyrosine-protein kinase CSK (Homo sapiens) (UniProt P41240). Conditions: at 0.1 µM.
Chain of Tyrosine-protein kinase CSK (Homo sapiens) (P41240 2-450 limits assumed): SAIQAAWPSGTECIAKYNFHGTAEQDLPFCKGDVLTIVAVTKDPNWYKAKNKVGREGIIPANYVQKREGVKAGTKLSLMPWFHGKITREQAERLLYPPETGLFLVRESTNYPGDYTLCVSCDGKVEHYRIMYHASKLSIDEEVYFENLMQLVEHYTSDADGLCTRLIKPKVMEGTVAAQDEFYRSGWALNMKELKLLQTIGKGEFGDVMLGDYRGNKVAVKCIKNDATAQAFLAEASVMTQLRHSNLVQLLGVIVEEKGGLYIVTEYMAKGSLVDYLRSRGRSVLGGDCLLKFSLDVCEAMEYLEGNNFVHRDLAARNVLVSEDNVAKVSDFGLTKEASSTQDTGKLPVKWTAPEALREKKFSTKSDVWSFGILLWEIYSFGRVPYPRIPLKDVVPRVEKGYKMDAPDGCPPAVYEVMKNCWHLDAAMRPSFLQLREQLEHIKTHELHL
Assay [11] shares this target. Conditions: at 1 µM.
Assay [12] concerns the target T2, Discoidin domain-containing receptor 2 (Homo sapiens) (UniProt Q16832).
T2 sequence (whole entry): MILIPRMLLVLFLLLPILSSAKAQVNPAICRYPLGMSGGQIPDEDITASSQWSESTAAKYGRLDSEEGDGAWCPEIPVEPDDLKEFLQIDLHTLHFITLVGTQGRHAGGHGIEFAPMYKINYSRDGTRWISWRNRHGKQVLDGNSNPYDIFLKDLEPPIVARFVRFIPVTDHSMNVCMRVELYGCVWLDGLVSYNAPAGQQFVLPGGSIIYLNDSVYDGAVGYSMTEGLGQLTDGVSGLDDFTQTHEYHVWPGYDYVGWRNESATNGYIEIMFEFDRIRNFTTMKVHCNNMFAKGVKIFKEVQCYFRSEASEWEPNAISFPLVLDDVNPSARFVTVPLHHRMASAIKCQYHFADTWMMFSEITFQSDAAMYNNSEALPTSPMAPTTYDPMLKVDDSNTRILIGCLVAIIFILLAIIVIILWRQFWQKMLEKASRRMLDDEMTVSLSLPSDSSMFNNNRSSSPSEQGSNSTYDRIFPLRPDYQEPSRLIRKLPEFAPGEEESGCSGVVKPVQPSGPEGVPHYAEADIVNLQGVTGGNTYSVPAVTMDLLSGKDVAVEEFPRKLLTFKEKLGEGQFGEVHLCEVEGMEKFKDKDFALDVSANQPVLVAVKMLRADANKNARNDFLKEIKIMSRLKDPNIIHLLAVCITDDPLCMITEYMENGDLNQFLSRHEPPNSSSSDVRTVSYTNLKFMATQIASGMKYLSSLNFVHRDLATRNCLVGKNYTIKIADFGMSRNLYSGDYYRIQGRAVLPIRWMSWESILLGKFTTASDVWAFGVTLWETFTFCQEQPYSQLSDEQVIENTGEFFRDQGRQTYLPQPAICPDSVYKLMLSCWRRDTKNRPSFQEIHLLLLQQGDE
Conditions: at 0.1 µM.

The target of assay [13] is T2, Discoidin domain-containing receptor 2 (Homo sapiens). Conditions: at 1 µM.
The target in assay [14] is Epidermal growth factor receptor (Homo sapiens) (UniProt P00533). Conditions: at 0.1 µM.
Chain of Epidermal growth factor receptor (Homo sapiens) (P00533 whole entry): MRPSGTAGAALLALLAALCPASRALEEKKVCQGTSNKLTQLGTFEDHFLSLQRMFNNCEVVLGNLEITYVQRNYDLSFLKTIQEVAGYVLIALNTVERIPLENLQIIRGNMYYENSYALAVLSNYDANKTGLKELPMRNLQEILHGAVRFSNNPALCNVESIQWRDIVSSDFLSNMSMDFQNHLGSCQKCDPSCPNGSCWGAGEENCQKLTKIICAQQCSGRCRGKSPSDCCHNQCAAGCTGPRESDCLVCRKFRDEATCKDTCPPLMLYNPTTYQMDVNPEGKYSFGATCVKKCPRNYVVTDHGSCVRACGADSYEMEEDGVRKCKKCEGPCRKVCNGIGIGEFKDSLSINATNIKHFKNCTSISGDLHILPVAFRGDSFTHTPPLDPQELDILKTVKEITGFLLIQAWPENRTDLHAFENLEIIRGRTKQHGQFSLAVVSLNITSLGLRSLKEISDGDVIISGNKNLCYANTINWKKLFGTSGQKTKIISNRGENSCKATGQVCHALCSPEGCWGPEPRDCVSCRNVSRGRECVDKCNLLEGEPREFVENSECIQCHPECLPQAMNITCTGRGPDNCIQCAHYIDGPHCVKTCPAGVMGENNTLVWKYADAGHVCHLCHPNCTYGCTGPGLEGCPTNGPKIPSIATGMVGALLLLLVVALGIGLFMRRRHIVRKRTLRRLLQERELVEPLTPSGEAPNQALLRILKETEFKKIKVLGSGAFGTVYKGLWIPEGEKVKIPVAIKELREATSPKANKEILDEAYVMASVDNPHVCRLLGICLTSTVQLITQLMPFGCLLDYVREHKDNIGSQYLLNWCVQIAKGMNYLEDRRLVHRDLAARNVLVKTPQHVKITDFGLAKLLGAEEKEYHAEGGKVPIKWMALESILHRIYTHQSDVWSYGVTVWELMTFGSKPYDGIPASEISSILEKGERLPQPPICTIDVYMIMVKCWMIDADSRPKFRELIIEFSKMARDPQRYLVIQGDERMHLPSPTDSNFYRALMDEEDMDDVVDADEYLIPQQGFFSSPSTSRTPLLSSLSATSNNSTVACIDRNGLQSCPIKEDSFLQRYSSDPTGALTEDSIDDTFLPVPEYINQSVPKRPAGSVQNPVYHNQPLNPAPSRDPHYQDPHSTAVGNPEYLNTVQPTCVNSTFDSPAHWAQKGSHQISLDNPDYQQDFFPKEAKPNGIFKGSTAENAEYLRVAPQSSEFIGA
Assay [15] has the same target. Conditions: at 1 µM.
For assay [16], the system named is Epidermal growth factor receptor (Homo sapiens), P00533 [L858R]. Conditions: at 0.1 µM.
Assay [17] has the same test system. Conditions: at 1 µM.
For assay [18], the system named is Epidermal growth factor receptor (Homo sapiens), P00533 [L861Q]. Conditions: at 0.1 µM.
Chain of Epidermal growth factor receptor (Homo sapiens), P00533 [L861Q] (P00533 whole entry L861Q): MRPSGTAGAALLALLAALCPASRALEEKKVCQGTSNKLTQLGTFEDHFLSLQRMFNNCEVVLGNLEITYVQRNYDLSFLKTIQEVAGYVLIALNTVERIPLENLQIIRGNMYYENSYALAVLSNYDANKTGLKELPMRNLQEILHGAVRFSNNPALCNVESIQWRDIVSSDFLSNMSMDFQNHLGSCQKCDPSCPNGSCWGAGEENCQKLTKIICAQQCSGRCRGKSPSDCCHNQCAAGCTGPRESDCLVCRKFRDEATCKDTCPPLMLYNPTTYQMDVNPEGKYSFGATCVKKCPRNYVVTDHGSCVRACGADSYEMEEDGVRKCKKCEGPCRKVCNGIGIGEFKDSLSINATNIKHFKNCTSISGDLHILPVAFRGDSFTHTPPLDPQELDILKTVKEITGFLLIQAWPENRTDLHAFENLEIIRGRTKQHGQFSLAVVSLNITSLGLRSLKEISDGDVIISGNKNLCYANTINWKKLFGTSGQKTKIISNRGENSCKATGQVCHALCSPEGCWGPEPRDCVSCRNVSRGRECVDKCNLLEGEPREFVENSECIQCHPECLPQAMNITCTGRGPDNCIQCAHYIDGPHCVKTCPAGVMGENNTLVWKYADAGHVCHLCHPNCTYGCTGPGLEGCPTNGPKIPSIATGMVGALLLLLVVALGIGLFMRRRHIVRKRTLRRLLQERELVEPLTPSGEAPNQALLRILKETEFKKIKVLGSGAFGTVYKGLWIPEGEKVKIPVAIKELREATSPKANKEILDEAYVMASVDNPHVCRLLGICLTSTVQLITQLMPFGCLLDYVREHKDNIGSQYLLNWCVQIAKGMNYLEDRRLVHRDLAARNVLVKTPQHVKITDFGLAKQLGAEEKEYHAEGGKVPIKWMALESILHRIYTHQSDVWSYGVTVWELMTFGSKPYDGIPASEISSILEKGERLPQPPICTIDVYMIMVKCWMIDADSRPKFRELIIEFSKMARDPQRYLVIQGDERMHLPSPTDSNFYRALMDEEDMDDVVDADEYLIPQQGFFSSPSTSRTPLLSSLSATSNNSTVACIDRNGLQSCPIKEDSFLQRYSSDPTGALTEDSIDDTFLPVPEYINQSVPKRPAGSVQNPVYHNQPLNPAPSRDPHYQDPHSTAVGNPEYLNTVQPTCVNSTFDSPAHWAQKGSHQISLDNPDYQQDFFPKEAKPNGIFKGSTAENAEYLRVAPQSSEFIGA
Assay [19] shares this test system. Conditions: at 1 µM.
Assay [20] has as its system Epidermal growth factor receptor (Homo sapiens), P00533 [T790M]. Conditions: at 0.1 µM.

For seven compounds, inhibition results are on record in ChEMBL document CHEMBL1961873, “Compounds: GSK PKIS; Assays: Nanosyn kinase panel” (2012).

By inhibition is commonly meant the relative decrease from the control value, in per cent.

Chain of Epidermal growth factor receptor (Homo sapiens), P00533 [T790M] (P00533 whole entry T790M): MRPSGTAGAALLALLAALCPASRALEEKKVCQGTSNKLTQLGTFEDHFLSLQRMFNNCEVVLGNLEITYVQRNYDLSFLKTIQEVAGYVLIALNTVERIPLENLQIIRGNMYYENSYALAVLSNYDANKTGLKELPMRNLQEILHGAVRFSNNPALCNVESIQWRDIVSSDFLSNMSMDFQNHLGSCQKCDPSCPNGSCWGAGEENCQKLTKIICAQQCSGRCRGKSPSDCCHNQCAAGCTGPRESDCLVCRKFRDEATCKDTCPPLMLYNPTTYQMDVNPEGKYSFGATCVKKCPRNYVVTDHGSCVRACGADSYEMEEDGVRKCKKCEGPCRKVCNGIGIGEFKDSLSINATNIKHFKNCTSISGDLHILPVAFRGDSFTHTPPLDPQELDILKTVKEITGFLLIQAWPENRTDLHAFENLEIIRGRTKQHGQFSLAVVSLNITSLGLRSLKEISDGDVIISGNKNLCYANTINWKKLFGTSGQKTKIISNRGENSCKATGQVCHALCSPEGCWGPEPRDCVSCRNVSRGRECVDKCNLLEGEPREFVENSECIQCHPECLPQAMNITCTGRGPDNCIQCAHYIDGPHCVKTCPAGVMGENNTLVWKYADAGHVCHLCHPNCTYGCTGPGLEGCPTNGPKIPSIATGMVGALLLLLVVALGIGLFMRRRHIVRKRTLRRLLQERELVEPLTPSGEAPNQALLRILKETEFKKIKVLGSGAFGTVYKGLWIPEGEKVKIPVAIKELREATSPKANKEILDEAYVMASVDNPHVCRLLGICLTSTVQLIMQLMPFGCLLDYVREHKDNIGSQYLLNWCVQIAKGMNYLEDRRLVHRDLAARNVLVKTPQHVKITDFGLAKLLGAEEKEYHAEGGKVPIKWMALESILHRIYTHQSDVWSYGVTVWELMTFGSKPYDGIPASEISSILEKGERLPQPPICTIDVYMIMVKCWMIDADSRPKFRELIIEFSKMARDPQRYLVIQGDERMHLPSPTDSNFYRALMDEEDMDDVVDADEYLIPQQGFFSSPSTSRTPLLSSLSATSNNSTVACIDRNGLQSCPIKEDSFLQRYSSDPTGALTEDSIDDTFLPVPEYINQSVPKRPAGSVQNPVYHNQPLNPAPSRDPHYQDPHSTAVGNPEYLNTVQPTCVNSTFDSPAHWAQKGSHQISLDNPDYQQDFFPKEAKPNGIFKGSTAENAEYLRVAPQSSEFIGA
Chain of Tyrosine-protein kinase receptor UFO (Homo sapiens) (P30530 whole entry): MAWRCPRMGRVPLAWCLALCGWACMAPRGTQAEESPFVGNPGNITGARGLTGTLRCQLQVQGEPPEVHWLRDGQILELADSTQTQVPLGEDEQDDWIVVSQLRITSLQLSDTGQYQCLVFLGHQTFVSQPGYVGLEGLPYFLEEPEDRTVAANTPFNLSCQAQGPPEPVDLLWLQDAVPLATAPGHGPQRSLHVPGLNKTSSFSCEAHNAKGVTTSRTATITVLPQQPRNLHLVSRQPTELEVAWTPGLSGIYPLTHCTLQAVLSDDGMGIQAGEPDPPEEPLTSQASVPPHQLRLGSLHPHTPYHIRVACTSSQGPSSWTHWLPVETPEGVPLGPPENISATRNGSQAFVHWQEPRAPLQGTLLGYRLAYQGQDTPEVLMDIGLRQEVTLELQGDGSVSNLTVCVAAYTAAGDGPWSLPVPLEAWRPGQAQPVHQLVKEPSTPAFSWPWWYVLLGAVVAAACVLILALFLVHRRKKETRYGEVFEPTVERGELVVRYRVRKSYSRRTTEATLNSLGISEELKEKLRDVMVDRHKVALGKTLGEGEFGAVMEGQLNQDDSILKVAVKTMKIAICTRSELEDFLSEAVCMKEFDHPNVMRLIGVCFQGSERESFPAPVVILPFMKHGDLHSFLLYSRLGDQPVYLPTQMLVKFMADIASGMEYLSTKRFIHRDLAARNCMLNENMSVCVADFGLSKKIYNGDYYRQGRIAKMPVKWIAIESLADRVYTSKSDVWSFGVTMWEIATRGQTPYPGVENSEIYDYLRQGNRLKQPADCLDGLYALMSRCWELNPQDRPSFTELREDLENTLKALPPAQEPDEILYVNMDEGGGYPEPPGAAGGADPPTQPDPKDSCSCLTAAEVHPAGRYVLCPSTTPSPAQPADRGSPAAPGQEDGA

With `CN1CCN(C(=O)c2ccc(NC(=O)Nc3ccc(N(C)c4ccnc(Nc5ccc(CS(C)(=O)=O)cc5)n4)cc3)cc2)CC1`, the inhibition in assay [1] was 11.9%; in assay [2] it was 2.76%; in assay [3] it was 24.4%; in assay [4] it was 19.1%; in assay [5] it was 68%; in assay [6] it was -1.96%. Besides, the inhibition in assay [7] was 13.5%; in assay [8], 1.59%; in [9], 16%; in assay [10] it was -1.19%; in assay [11] it was 12.6%; in [12] it was 66%. Besides, the inhibition in assay [13] is 85%; in assay [14], 4.52%; in assay [15], 7%; in [16] it was -3.46%; in [17] it was 2.15%; in assay [18], 1.12%. Besides, the figures for the inhibition in assay [19] and in [20] were 4.44% and -0.46%, respectively.

With `COc1cccc(-n2ncc3c(N/N=C/c4ccc(S(C)(=O)=O)cc4)ncnc32)c1`, the inhibition in assay [1] was determined as 1.34%; in [2] it was 7.91%; in assay [3], 38.4%; in [4], 10.1%; in [5] it was 30.7%; in assay [6], 6.33%. For the same compound, the inhibition was 26.8% in assay [7]; -4.35% in [8]; -3.39% in assay [9]; 5.8% in [10]; 18.2% in assay [11]; 1.49% in [12]. For the same compound, the inhibition in assay [13] stood at 7.83%; in assay [14] it was 6.5%; in [15] it was 22.6%; in assay [16], 29.7%; in [17], 57.8%; in assay [18] it was 8.34%. Moreover, the results for the inhibition in assay [19] and in assay [20] were 20.6% and 0.29%, respectively.

As to `CCn1c(-c2nonc2N)nc2ccc(F)cc21`, the inhibition in assay [1] is -5.29%; in assay [2], 3.96%; in assay [3], 4.5%; in assay [4], 5.08%; in assay [5] it was 6.05%; in assay [6] it was 4.83%. Further, the inhibition is 8.38% in [7]; 0.19% in [8]; -0.49% in assay [9]; 5.53% in assay [10]; 8.91% in assay [11]; 0.92% in assay [12]. Also, the inhibition in assay [13] is 4.58%; in assay [14], 12.1%; in assay [15] it was 13.4%; in [16], 4.05%; in assay [17], 12.7%; in [18], 4.88%. The results for the inhibition in assay [19] and in assay [20] were 8.61% and 3%, respectively.

On to `COc1cc2ncnc(Nc3ccc(C)c(O)c3)c2cc1OC`, for which the inhibition in [2] was 7.68%; in [3], 49%; in assay [4] it was 6.28%; in assay [5], 13%; in assay [6], 17.5%; in assay [7], 65.5%. Further, the inhibition was found to be 0.81% in assay [8]; 15.9% in [9]; 5.1% in [10]; 16.8% in assay [11]; 2.29% in assay [12]; 9.45% in assay [13]. The inhibition in [14] was found to be 64.7%; in [15] it was 80.9%; in assay [16], 92.3%; in [17] it was 99.4%; in [18] it was 77.2%; in assay [19] it was 96.2%. In assay [20], the inhibition stood at 8.64%.

`C[C@@H](Oc1cc(-n2cnc3ccc(OCC4CCN(C)CC4)cc32)sc1C(N)=O)c1ccccc1C(F)(F)F`: the inhibition in assay [1] was 12.8%; in [2], 1.16%; in assay [3], 14.4%; in assay [4], -1.33%; in assay [5], -2.09%; in assay [6], -0.71%. The inhibition in [7] was -4.24%; in assay [8], 0.52%; in [9] it was -1.06%; in [10], -4.98%; in [11], -1.36%; in [12] it was -1.18%. The inhibition was -4.23% in assay [13]; 2.6% in [14]; 9.98% in assay [15]; 8.84% in assay [16]; 42.5% in [17]; -0.46% in assay [18]. Further, the inhibition in assay [19] was 8.68%; in assay [20], -1.87%.

Take `O=C1Nc2ccccc2/C1=C/Nc1ccc2[nH]c(=O)[nH]c2c1`: the inhibition in [2] worked out at 7.96%; in assay [3], 33%; in [4], 5.38%; in assay [5] it was 7.7%; in [6], 4.56%; in assay [7], 8.06%. In addition, the inhibition in [8] stood at 0.87%; in assay [9], 4.29%; in [10], 6.52%; in [11], 9.18%; in assay [12] it was 5.46%; in assay [13] it was 8.62%. In addition, the inhibition in assay [14] was determined as 4.63%; in [15] it was 7.94%; in [16], 3.53%; in assay [17], 6.79%; in assay [18], 4.1%; in [19], 6.47%. The inhibition in assay [20] turned out to be 3.08%.

For `COc1cc2ncn(-c3cc(OCc4ccccc4S(C)(=O)=O)c(C#N)s3)c2cc1OC`, the inhibition is 43.5% in [1]; 16.6% in assay [2]; 72.3% in assay [3]; 1.45% in assay [4]; 33.1% in assay [5]; 4.42% in [6]. The inhibition worked out at 9.89% in assay [7]; 1.87% in assay [8]; 11.8% in assay [9]; 7.28% in assay [10]; 4.26% in assay [11]; 2.02% in assay [12]. Besides, the inhibition was 8.19% in assay [13]; 3.74% in [14]; 11.8% in assay [15]; 9.37% in assay [16]; 45.8% in [17]; 3.09% in assay [18]. For the same compound, the inhibition stood at 8.31% in [19] and 3.02% in assay [20].
